Measured values reported in the supplement of paper PMC10732440.
± gives the standard deviation of the averaged measurements.

What follows are compounds tested on Caenorhabditis elegans N2 infected with Nematocida parisii ERTm1 (assay: progeny production relative to DMSO uninfected control; higher = more progeny despite microsporidia infection (inhibition of infection with low host toxicity)). Details: infection time 6 days; 100 µM.
Outline: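 Bleach-synchronised wild-type C. elegans L1 larvae (100 per well) were placed in 96-well plates with K-medium, E. coli OP50 and 15,000 N. parisii spores/μL, with compound pinned to 100 μM or 40 μM in 1% DMSO. Plates were shaken at 21°C for 6 days; worms were then Rose Bengal-stained, flatbed-scanned and counted with WorMachine, each compound and dose tested three times. Progeny production is given as a percentage of the spore-free vehicle control, averaged across replicates.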

SMILES	progeny production [%]
NCCCc1ccccc1C(=O)Nc1ncc([N+](=O)O)s1	25.2 ± 31
CCN(CC)CCCC(C)Nc1ccnc2cc(Cl)ccc12 (stereo not given)	5.16 ± 3.5
CCCC(=O)OCCc1ccccc1	11.9 ± 12
O=S(=O)(Nc1ccc(-n2cccc2)cc1)c1ccc(Cl)c(Cl)c1	35.7 ± 29
CC1CCc2c(N3CCC(O)CC3)c(F)cc3c(=O)c(C(=O)O)cn1c23 (stereo not given)	11 ± 2.9
CCO/N=C/c1ccc(OCCCCN2CCN(c3ccncc3)C2=O)cc1	9.79 ± 7.8
Cc1cc(C)n2nc(C(=O)NS(=O)(=O)c3c(C)cccc3OC(F)(F)F)nc2n1	5.89 ± 3.9
NC(=S)N/N=C/c1ncccc1N	18.8 ± 12
CCC(C)NCC(O)Cn1c2ccc(Cl)cc2c2cc(Cl)ccc21 (stereo not given)	6.85 ± 6.4
COc1ccc2sc3c(c2c1)NC(C)CNC3=O (stereo not given)	29.9 ± 22
C[C@H](Cn1cnc2c(N)ncnc21)OCP(=O)(O)O	17.4 ± 6
Cc1nc2ccc(Cl)cc2c(-c2ccccc2)c1CC(=O)O	13.8 ± 12
CCc1ccc(C2CC(C(F)(F)F)n3ncc(C(=O)NCc4ccc(OC)cc4)c3N2)cc1 (stereo not given)	7.32 ± 3.4
COc1ccc(OCc2ccc(COc3c(Cl)cccc3Cl)cc2)c(Cl)c1	12.3 ± 5.3
CC#C[C@]1(O)CC[C@H]2[C@@H]3CCC4=CC(=O)CCC4=C3[C@@H](c3ccc(N(C)C)cc3)C[C@@]21C	14.9 ± 4.7
CC(C)Cn1c(=O)n(C)c(=O)c2c(-c3cncn3C)n(Cc3cccc4ccccc34)nc21	6.12 ± 1.8
CC[C@H](CO)Nc1nc(NCc2ccccc2)c2ncn(C(C)C)c2n1	13.5 ± 9.8
CCCC1(C2CC2)c2cc(Cl)ccc2NC(=O)N1C (stereo not given)	11.3 ± 3.5
CCCNc1ccc(S(=O)(=O)Nc2cc(C)on2)cc1	14 ± 3.8
CC(C)N(c1cc(-c2ccccc2)sc1C(=O)O)C(=O)[C@H]1CC[C@H](C)CC1	12.2 ± 7.8

SMILES	progeny production [%]
COc1ccc(C2=CC(c3c(F)cccc3Cl)n3ncnc3N2)cc1 (stereo not given)	8.48 ± 5.9
Cc1nc2ccc(Oc3ccccc3)cc2c2c1CCN2CCc1ccccc1	11.3 ± 9.1
O=C(N[C@H](CCS)C(=O)N[C@H](Cc1ccccc1)C(=O)O)c1cc2ccccc2[nH]1	11.3 ± 6.7
COC1CC2CCC(C)C(O)(O2)C(=O)C(=O)N2CCCCC2C(=O)OC(C(C)CC2CCC(OCCO)C(OC)C2)CC(=O)C(C)/C=C(\C)C(O)C(OC)C(=O)C(C)CC(C)/C=C/C=C/C=C/1C (stereo not given)	9.56 ± 2.5
CCCCCOc1ccc(/C=C2\Oc3c(ccc(O)c3O)C2=O)c(O)c1	11.2 ± 7
N#Cc1c(F)c(Cl)c(NCc2ccccc2)c(C#N)c1F	15 ± 3.8
O=S(=O)(Nc1ccccc1)c1ccc(NC(=S)Nc2ccccc2)cc1	11.2 ± 6.4
CCc1oc2ccccc2c1C(=O)c1ccc(O)cc1	16.8 ± 0.54
CC(C)Nc1nc2cc(Cl)c(Cl)cc2n1[C@H]1O[C@@H](CO)[C@H](O)[C@@H]1O	9.08 ± 2.1
Cc1ccc(NC(=O)c2ccc(CN3CCN(C)CC3)cc2)cc1Nc1nccc(-c2cccnc2)n1	9.12 ± 3.8
Cc1cc(O)c2c(c1)C(=O)c1c(I)c(O)c(I)c(O)c1C2=O	25.1 ± 5.2
O=C(Nc1ccc(N2CCN(C(=O)c3ccccc3)CC2)cc1)c1ccc2c(c1)OCO2	15.6 ± 10
Cc1[nH]c2ccccc2c1CC(=O)N[C@@H](Cc1ccccc1)C(=O)N(C)c1ccccc1	17.6 ± 9.7
CCc1cc(Nc2cc(=O)n(CCN3CCN(C(=O)c4ccccc4)CC3)c(=O)[nH]2)ccc1C	21 ± 12
NC(=O)c1nccn([C@@H]2O[C@H](CO)[C@@H](O)[C@H]2O)c1=O	10.3 ± 7.2
O=C(N[C@H](Cc1cccc2ccccc12)C(=O)NCCc1c[nH]cn1)C1Cc2ccccc2C1	17.2 ± 4.5
CCCCCCCCCN1C[C@@H](O)[C@H](O)[C@@H](O)[C@@H]1CO	11.9 ± 5.5
CCN(CC)CCn1c(=N)n(CC(O)COc2ccc(Cl)cc2Cl)c2ccccc21 (stereo not given)	16.5 ± 20
Fc1ccc2c(/C=C/c3cccnc3)c[nH]c2c1	19.9 ± 9
CCCCCCC1c2ccc(O)cc2Oc2cc(O)ccc21	29.9 ± 30
